Consider 90 compounds from PubChem BioAssay AID1852 (Sanford-Burnham Center for Chemical Genomics, 2009).

In general, inhibition refers to the change of the read-out against control, counted positive when it falls.

Screen size: about 2,500 compounds; about 1,100 (44%) were called active. So high a share suggests a set chosen from earlier hits. The list shows a part of the results. Unmarked numbers belong to inactive results.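 Rule for the calls: active = inhibition above 50% at 4 µM in the single-point screen; inactive = inhibition of 50% or less.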

The assay in a line: TNF-a-driven NF-kB reporter inhibitors, primary screen, selectivity assay for NOD1/NOD2 signaling inhibitor project, cell-based, HEK293T NF-kB-Luc, luminescence (AID 1852). The note with it: TNF-a induced, 14 h, at 4 µM, stronger effect = higher value.
Take `N#Cc1c(-c2cccs2)nc(SCc2ccc(Cl)cc2)[nH]c1=O`: the inhibition was 31.4%. Next, `COc1cc(OC)cc(C(=O)Nc2nc(-c3ccccc3)c(-c3ccccc3)o2)c1`: 78.7% (active); `Cc1ccc(S(=O)(=O)N(C)C)cc1NC(=O)COC(=O)/C=C/c1cnc2ccccc2n1`: 12%; `Cc1cc(Nc2cccc([N+](=O)[O-])c2)n2c(nc3ccccc32)c1C#N`: 78.7% (active).

Turning to `Cc1ccc2c(C)ccc(O)c2n1`, the inhibition was -70.6%. Consider `COC(=O)Cc1[nH]n(-c2nc3ccccc3s2)c(=O)c1C(C)=Nc1ccc(C)cc1`, for which the inhibition is 55.7% (active). As for `COc1cc([N+](=O)[O-])cc(/C=C2/SC(=S)N(Cc3ccccc3)C2=O)c1O`, the figure is 81.1% (active); as for `CCn1c(SCC(=O)Nc2nc(-c3ccccc3)cs2)nnc1-c1ccccc1`, 34.3%. As for `N#CC(c1cccc(Cl)c1)c1ccc2c(C(F)(F)F)cc(C(F)(F)F)nc2n1` (stereo not given), the figure is 55.7% (active); as for `CCOc1ccccc1NC(=O)CSc1nc2nc(-c3cccs3)cc(C(F)(F)F)c2c(=O)[nH]1`, 74.5% (active); as for `COc1ccc2nc(N3CCCCC3)c(/C=C3\SC(=S)NC3=O)cc2c1`, 43.6%. As for `COc1cccc(/C=C/C(=C2/C(=O)N(c3ccccc3)N=C2C)c2ccccc2)c1OC`, the figure is 7.3%. `COc1cc(/C=N/NC(=O)c2cc3c(ccc4ccccc43)o2)cc(OC)c1O`: the inhibition is 36.5%. Regarding `Cc1cccc(NC(=O)CCNC(=O)c2ccc(Br)cc2)c1C`, the inhibition was -6.4%. As for `O=C(Nc1nc2cc3c(cc2s1)OCCO3)c1ccco1`, the figure is -31%; as for `CC1CC(=O)N(c2ccc(NCCc3ccccc3)c([N+](=O)[O-])c2)C1=O` (stereo not given), -4.9%; as for `Cc1ccc(Nc2nc(N)nc(CCl)n2)cc1`, -3.9%.

For the compound `COc1ccc(-n2cc(-c3ccccc3)c3c(N4CCOCC4)ncnc32)cc1`, the inhibition is 12.7%. As for `O=[N+]([O-])c1ccc(O)c(/C=N/Nc2ncnc3c2cnn3-c2ccccc2)c1`, the figure is 46.3%; as for `O=C(Oc1c(-c2ccccc2)c(=O)n2c3c(cccc13)CC2)c1ccc(Cl)cc1`, 90.1% (active); as for `COc1cc(/C=C2/C(=O)NN(c3ccc(Cl)cc3)C2=O)cc(OC)c1O`, 9.3%. As for `CC(=O)c1cccc(Nc2ncnc3ccc(Br)cc23)c1`, the inhibition is 60.8% (active).

In the case of `CCOc1cccc2sc(NC(=O)CCS(=O)(=O)c3ccccc3)nc12`, the inhibition was -6.7%. On to `CCc1c(C)sc2nc(C(C)C)nc(SCC(=O)N3CCc4ccccc4C3)c12`, for which the inhibition is 53.6% (active). Next, `O=C(CSC1=NNC(c2ccccn2)S1)Nc1ccccc1` (stereo not given): 50.1% (active); `O=C(Nc1ccc(Oc2cccnc2)cc1)C1CCN(Cc2cc(Cl)ccc2O)CC1`: 47.8%; `COc1ccc2[nH]cc(C(=O)CCl)c2c1`: 102% (active). As to `CCn1c(=O)c2c(cnn2C)c2ccccc21`, the inhibition is 81.7% (active). In the case of `O=c1c2c(nc3c(-c4ccc(Cl)cc4)c[nH]n13)CCCC2`, the inhibition was 75.3% (active). As for `O=C1C=C(c2ccccc2)C[C@H](c2cccs2)[C@H]1n1nnc([N+](=O)[O-])n1`, the figure is 35.8%; as for `CC1(C)CC(N2CCN(C(c3ccccc3)c3ccccc3)CC2)=CC(=[N+]2CCCCC2)C1`, 80.1% (active). As for `COc1ccc(CCNc2ncnc3cc(OC)c(OC)cc23)cc1OC`, the figure is 54.8% (active); as for `O=C(Nc1ccc(N2CCN(c3ncccc3C(F)(F)F)CC2)nc1)c1cccs1`, 64.1% (active); as for `COc1ccc(CN(C)S(=O)(=O)c2nnc(NC(=O)c3cccc(F)c3)s2)cc1`, 29.9%. With `CC(C)C[C@H](NC(=O)c1nc[nH]c1C(=O)N1CCN(C(=O)OC(C)(C)C)CC1)C(=O)OC(C)(C)C`, the inhibition was 2.4%. Consider `CCOC(=O)/C=C/C(=O)Nc1ccc(S(=O)(=O)Nc2c(C)cc(C)cc2C)cc1`, for which the inhibition is 25.7%.

`Oc1c(Br)cc(Br)cc1/C=N/Nc1ccc(Cl)nn1`: the inhibition was 44.5%. As for `CC[C@@H](C)[C@H](NC(=O)OC(C)(C)C)c1nnc(S(=O)(=O)Cc2cc(C)ccc2C)o1`, the figure is 38.2%.

Consider `CCN(CC)S(=O)(=O)c1cccc(NC(=O)Nc2cccc(C(F)(F)F)c2)c1`, for which the inhibition was 69% (active).

Consider `Cc1[nH]c(=O)c(C(=O)/C=C/c2ccccc2)c2c1CCCC2`, for which the inhibition was 92% (active).

With `N#C/C(=C(/O)COC(=O)CSc1ccc(Cl)cc1)c1nc2ccccc2[nH]1`, the inhibition was 93.2% (active). Next, `Cc1nc(N2CCN(c3ccccc3O)CC2)c2c(-c3ccccc3)csc2n1`: -13.5%; `COc1ccccc1-c1cc(C(F)(F)F)nc(S(=O)(=O)CCCC(=O)N2CCCCC2C)n1` (stereo not given): 66.8% (active). As for `Cc1ccc(CSc2nc(-c3ccccc3)c(C#N)c(=O)[nH]2)cc1`, the figure is -18%. As for `Cc1ccc2c(c1)[nH]c1c(N3CCN(Cc4ccccc4)CC3)ncnc12`, the figure is 72.7% (active); as for `COc1ccc(-c2csc3nc(-c4ccccc4)oc(=O)c23)cc1OC`, -3.3%; as for `Cc1ccc(C)c(N2CCN(C(=O)CCS(=O)(=O)c3ccc4c(c3)NC(=O)CO4)CC2)c1`, 28.3%.

Take `CCCCc1c(C)c(C#N)c2[nH]c3ccccc3n2c1=O`: the inhibition is 44.9%. Next, `O=C(N/N=C/c1cccc2cccnc12)c1ccccc1O`: 53.1% (active). Next, `CC1(C)CC(=O)C2=C(C1)Oc1nc3ccccc3cc1C2C(C#N)C#N` (stereo not given): 29.6%; `COc1ccc(C2=Nn3c(nnc3-c3ccncc3)SC2)cc1`: 70.4% (active); `CC1CCc2sc3ncnc(N4CCOCC4)c3c2C1` (stereo not given): 29.3%. As for `CCOc1ccc(CCn2c(-c3ccco3)nc3ccccc3c2=O)cc1OCC`, the figure is -36.6%; as for `Cc1ccc(OC(F)F)c(NC(=O)Nc2cccc(C(F)(F)F)c2)c1`, 8.9%. Consider `Cc1csc2ncnc(N3CCN(C(=O)Nc4ccc(OC(F)(F)F)cc4)CC3)c12`, for which the inhibition was 102% (active). Next, `C=CCN(c1ccccc1OC)S(=O)(=O)c1ccc(Cl)c(C(=O)Nc2ccc(N3CCOCC3)cc2)c1`: 25.4%; `C=CCN(C(=O)CCc1ccccc1OC)c1nc(-c2ccc(S(C)(=O)=O)cc2)cs1`: -10.1%; `CCc1nc(SCC(=O)N2c3ccccc3CC2C)c2c(C)c(C)sc2n1` (stereo not given): -10%.

In the case of `Cc1ccc(-n2nc3c(=O)n(C(C)C(=O)NCCc4cccs4)nc(C)c3c2C)cc1` (stereo not given), the inhibition was 60.4% (active). As for `Cc1nc2ccc(NC(=O)c3cc(S(=O)(=O)N(C)c4ccccc4)ccc3Cl)cc2s1`, the figure is 54.6% (active); as for `Cc1ccc(NC(=O)CCC(=O)N/N=C/c2ccccc2O)cc1`, 58.1% (active); as for `CC1C/C(=C\c2cccnc2)C(=O)/C(=C/c2cccnc2)C1` (stereo not given), 109% (active). For `CCOc1ccc(Nc2nc(N)c3ccccc3n2)cc1`, the inhibition is -144%. As for `CCC1CCCCN1S(=O)(=O)c1ccc(C(=O)Nc2nnc(-c3ccccc3Cl)o2)cc1` (stereo not given), the figure is 70.3% (active); as for `CCC(C)Cn1c(O)cc2nn(-c3nc4ccccc4s3)c(=O)c-2c1C` (stereo not given), 77.4% (active).

As for `COc1ccc(-c2nc3nc(N)nn3cc2C)cc1F`, the inhibition was 22.9%.

Regarding `Cc1cccc(/C=N/NC(=O)c2cccc([N+](=O)[O-])c2)n1`, the inhibition is 97.4% (active). `CCCOc1cccc(-c2cc(C(=O)N/N=C/c3ccccn3)c3ccccc3n2)c1`: the inhibition was 102% (active). `Cc1ccc(OCc2nnc(SC3CCc4ccccc4C3=O)n2C)cc1` (stereo not given): the inhibition is 17.5%. Take `COc1ccc(-n2c(C)c(C(C)=O)c3cc(O)ccc32)cc1`: the inhibition was 72.1% (active). As for `O=C(Nc1nc(-c2ccccn2)cs1)c1ccc(Cl)s1`, the figure is 19.4%. Turning to `O=C(O)c1ccc(S(=O)(=O)/N=C2\C=C(Nc3ccccc3F)C(=O)c3ccccc32)cc1`, the inhibition was 89.6% (active).

Regarding `CCS(=O)(=O)c1ncc(Cl)c(C(=O)Nc2ccc(C)cc2)n1`, the inhibition is 99.2% (active). Next, `Clc1ccccc1C1=Nn2c(nnc2-c2ccncc2)SC1`: 84.4% (active); `O=C(Nc1ccc(OC(F)F)cc1)Nc1cccc(C(F)(F)F)c1`: 14.2%. As for `C/C(=N\NC(=O)c1ccc(Cl)c(Cl)c1)c1ccc(Br)s1`, the figure is 40.4%.

In the case of `Cc1onc(-c2c(F)cccc2Cl)c1C(=O)Nc1nnc(C(F)(F)F)s1`, the inhibition is 48.9%. As for `O=C(NCc1cccnc1)/C(=C\c1ccc(-c2ccc(Cl)c(Cl)c2)o1)S(=O)(=O)c1ccccc1`, the figure is 109% (active); as for `CC1=NNC(=O)/C1=C\c1cn(-c2ccccc2)nc1-c1cccs1`, -42.7%; as for `Cc1ccc(-c2ccc(=O)n(Cc3ccc(F)cc3)n2)cc1`, -22.8%. As for `CCOC(=O)c1ccc(NC(=O)c2sc3nc(N4CCOCC4)c4c(c3c2N)CCCC4)cc1`, the figure is -98.3%. Next, `CC(C)Cc1ccc(S(=O)(=O)Nc2ccccn2)cc1`: 15.7%; `COc1cccc(/C=C/C(=O)c2ccc(NS(=O)(=O)c3ccc(C)cc3)cc2)c1`: 4.1%; `O=C(CCl)N1N=C(c2cccs2)CC1c1ccco1` (stereo not given): 55.2% (active). As to `COc1ccc(N2CCN(C(=O)CCC(=O)N3CCOc4ccc(C)cc43)CC2)cc1`, the inhibition is 40.5%.

With `Cc1cc(C(=O)NC2CCCc3c2cnn3-c2cccc(C)c2C)n(C)n1` (stereo not given), the inhibition is 56.4% (active).

Regarding `O=C(Nc1nnc(S(=O)(=O)N2CCCCCC2)s1)c1ccc(Br)cc1`, the inhibition is -43.1%. Next, `Cc1ccc(OCc2cc(C(=O)NC3CCCCC3)no2)cn1`: 46%; `Cn1cccc1-c1cc(C(=O)N/N=C/c2cc(Br)ccc2O)[nH]n1`: 60.4% (active). As for `Cc1c(Cc2ccccc2)c(=O)oc2cc(O)cc(O)c12`, the figure is -8.9%.
